Test results published in the supplement of paper PMC10338343.
± gives the standard deviation.

test system: MILI (PIWIL2) piRISC loaded with L1MC piRNA (26 nt); assay: pre-steady-state target cleavage rate (min^-1); guide: L1MC piRNA 5'p-UAACUAAAUACUAUGCAAGCUGUAGG; MIWI and MILI are mouse PIWI proteins and EfPiwi is from a freshwater sponge; tags in brackets are library labels; higher = faster piRNA-guided slicing of the target; conditions: auxiliary factor: 500 nM mouse GTSF1
In short: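 The method was Cleave-'n-Seq, in which uncleaved targets from a transcribed, DNA-blocked target RNA library were sequenced after exposure to active affinity-purified piRISC carrying one synthetic guide, with or without GTSF1 partner protein. Reactions contained 0.1 nM library, 1 nM piRISC and, where present, 500 nM GTSF1 in HEPES–potassium acetate buffer at 33 °C for 0–8 or 0–960 min. Reads were normalised to depth and to weakly complementary targets, three trials were pooled, and k3 was capped at 0.0001 min^-1. The pre-steady-state cleavage rate came from a burst-and-steady-state fit.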

Sequence | pre-steady-state target cleavage rate
UCCUGGAUGUCGUUGCUUAGUAUUUAGUAA | 0.0495 ± 0.02
UCCUGGAUGUCGAUGCAUAGUAAUUUAGUUA | 0.0247 ± 0.008
UCCUGGAUGUGCUUGCUUAGUAAUUAGUUA | 0.0601 ± 0.0087
UCCUGGAUGUCCUUGCAUAGUAUAUUAGUUA | 0.188 ± 0.034
UCCUCCUACAGCUUGCUAUGUAUUUAGUUA | 0.0502 ± 0.011
UCCUGCUUCAGCUUGCAUUGUAUUUAGUUA | 0.218 ± 0.013
UCCUGGAUGUCGUUGCAUAGUAUUUAGUUG [g2:g18:cont:t1G] | 0.1 ± 0.016
UCCUGGAUGUCGUUGCUUAGUAUUUUGUUA | 0.0541 ± 0.016
UCCUGGAUGUCGUUGCAAAGUAUUUAGUUA | 0.0181 ± 0.0047
UCCUGGAUGUCCUUGGAUAGUAAUUAGUUA | 0.411 ± 0.1
UCCUGGAUGAGGAAGCAUAGUAUUUAGUUA | 0.0519 ± 0.012
UCCUGGAUCAGCUUGCAUAGUAUUAACUUA | 0.0348 ± 0.011
UCCUGGAUGUGCUUGGAUAGUAUAUAGUUA | 0.118 ± 0.026
UCCUGGAUGUGCUUGCUUUGUAUUUAGUUA | 0.0124 ± 0.0051
UCCUGCUACAGCUUGCAAAGAAUUUAGUUA | 0.0168 ± 0.0052

same assay, conditions: auxiliary factor: none (no GTSF1)

Sequence | pre-steady-state target cleavage rate
UCCUGGUACACCUUGCAAAGUAUUUAGUUA | 0.0081 ± 0.0033
UCCUGGAUGUCGUAGCAUAGUAUAUAGUUA | 0.0048 ± 0.0023
UCCUGGAUGUCCUUGCAUAGUGAUUUAGUUA | 0.00503 ± 0.0028
UCCUGGAUGUCGAUAGCAUAGUAUUUAGUUA | 0.00341 ± 0.0026
UCCUGGAUCAGAUUGCAUAGUAUUUAGUUA | 0.00667 ± 0.002
UCCUGGAUGUCGAUGCAUAGUAUUUAGUUC [g2:g17:cont:t1C] | 0.00831 ± 0.0023
UCCUGGAUGUGGUUGCAUAGUAUUUUGUUA | 0.0039 ± 0.0037
UCCUGGAUGUCCUUGCAUUGUUUUUAGUUA | 0.00421 ± 0.0023
UCCUGGAUGAGCUUGCAUUGUAUAUAGUUA | 0.00388 ± 0.0029
UCCUGGUACAGCUAGCAUAGUUUUUAGUUA | 0.00928 ± 0.0026
UCCUGGAUGUCCUUGCAUAGUAAAUAGUUA | 0.00497 ± 0.0022
UCCUGGAUGAGCAUGCAUACUAUUUAGUUA | 0.00656 ± 0.0024
UCCUGGAUGUCGUCGCAUAGUAUUUAGUUA | 0.00436 ± 0.0024
UCCUGCUACAGCUUGCAUUCUAUUUAGUUA | 0.00339 ± 0.0024
UCCUGGAUGUGCUUACAUAGUAUUUAGUUA | 0.0117 ± 0.0028
UCCUGGAUCAGCUUGCUUAGUAUUUACUUA | 0.00642 ± 0.0022
UCCUGGAUGAGCUUGCAGAGUAUUUAGUUA | 0.00792 ± 0.0024
UCCUCCUACACCUUGCAUUGUAUUUAGUUA | 0.0078 ± 0.002
UCCUGGAUGUGCUUGCAAAGUAAUUAGUUA | 0.00395 ± 0.0028
UCCUGCUACAGCUUGCUUAGUAAUUAGUUA | 0.00332 ± 0.0026

Sequence | pre-steady-state target cleavage rate
UCCUGGAUGUCCUUGCAUAGUUUUAAGUUA | 0.00312 ± 0.0026
UCCUGGUACAGCUUGGAUAGUUUUUAGUUA | 0.00594 ± 0.0035
UCCUGGUACAGCUUCGAUAGUAUUUAGUAA | 0.00305 ± 0.0029
UCCUGGAUGUCCUUGCAAAGUAUUUAGUAA | 0.00418 ± 0.0019
UCCUGGAUGUCGUUGCUUAGUAUUUAGUAA | 0.00388 ± 0.0022
UCCUGGAUGUCGAUGCAUAGUAAUUUAGUUA | 0.00496 ± 0.0023
UCCUGGAUGUGCUUGCUUAGUAAUUAGUUA | 0.00576 ± 0.0023
UCCUGGAUGUCCUUGCAUAGUAUAUUAGUUA | 0.00666 ± 0.0032
UCCUCCUACAGCUUGCUAUGUAUUUAGUUA | 0.00506 ± 0.0018
UCCUGCUUCAGCUUGCAUUGUAUUUAGUUA | 0.0103 ± 0.0023
UCCUGGAUGUCGUUGCAUAGUAUUUAGUUG [g2:g18:cont:t1G] | 0.00688 ± 0.003
UCCUGGAUGUCGUUGCUUAGUAUUUUGUUA | 0.00381 ± 0.0029
UCCUGGAUGUCGUUGCAAAGUAUUUAGUUA | 0.00739 ± 0.0022
UCCUGGAUGUCCUUGGAUAGUAAUUAGUUA | 0.00325 ± 0.0027
UCCUGGAUGAGGAAGCAUAGUAUUUAGUUA | 0.00494 ± 0.0027
UCCUGGAUCAGCUUGCAUAGUAUUAACUUA | 0.00289 ± 0.0028
UCCUGGAUGUGCUUGGAUAGUAUAUAGUUA | 0.00335 ± 0.0032
UCCUGGAUGUGCUUGCUUUGUAUUUAGUUA | 0.00696 ± 0.0024
UCCUGCUACAGCUUGCAAAGAAUUUAGUUA | 0.00324 ± 0.0017
